The text below walks through data of PubChem BioAssay.

Results filed as inconclusive are left out. Calls of active or inactive are those of the source.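 Rule for the calls: active = viability at or below 27.92% in each of two runs, the all-compound median minus 4 SD; inconclusive = no clear call, values can overlap the other calls; inactive = the rest.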

One may read the viability as a read-out of living cells in per cent, often relative to untreated cells.

The nature of this assay: viability of PTEN-null HCT116 cells – cell-based, HCT116 clonal line, CellTiter-Glo, pilot screen (AID 824).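 Note: 0% = 20 µM Hyamine control and 100% = vehicle cell control.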 The note with it: HCT116 PTEN-deleted viability, 60 h, at 10 µM, stronger effect = lower value. (In general: Cellular ATP, detected with luciferase, serves as a proxy for viable cell number.)
Turning to `CCCCOC(=O)Nc1nc(CC(=O)OCC)cs1`, the viability was 95.7% (inactive).
Next, `N#Cc1nc(COc2ccc(Br)cc2)oc1N1CCCCCC1`: 67.5% (inactive); `COc1ccc(-c2cc(C(F)(F)F)n3nc(C(=O)N4CCCC4)cc3n2)cc1`: 84.7% (inactive).
Next, `CC(=O)Nc1ccc(NC(=O)C2CC(=O)N(c3cccc(C)c3C)C2)cc1` (configuration not stated): 91.2% (inactive).
Turning to `COCCNC(=O)CN(c1ccccc1OC)S(C)(=O)=O`, the viability is 101% (inactive).
As for `O=C(COC(=O)C1(c2ccccc2F)CCCC1)N1CCN(C(=O)c2ccco2)CC1`, the figure is 95.4% (inactive); as for `COC(=O)c1ccc(N2CCOCC2)c(NC(=O)Nc2cccc(OC)c2)c1`, 77.1% (inactive); as for `Cc1cc(C(F)(F)F)nc(NCc2ccc(F)cc2)n1`, 86.7% (inactive).
Next, `O=C(CCCc1ccccc1)NCc1cn2ccsc2n1`: 105% (inactive); `O=C(CSc1nc(-c2ccco2)cc(C(F)(F)F)n1)N1CCN(Cc2ccccc2)CC1`: 82.8% (inactive); `Cc1ccsc1-c1nc(CSCC(=O)N2CCN(c3ccccc3)CC2)c(C)o1`: 65.6% (inactive).
As for `CCn1c(SCc2nc(-c3ccccc3)no2)nc2ccccc21`, the figure is 92.3% (inactive); as for `COCCn1c(SCC(N)=O)nc2c(c1=O)SC(C)C2` (configuration not stated), 97% (inactive).
Turning to `CSC1=NCCN1C(=O)COc1ccc2ccccc2c1`, the viability is 101% (inactive).
Next, `O=C(CC1Sc2ccccc2NC1=O)Nc1cccc(C(=O)O)c1` (configuration not stated): 87% (inactive).
`O=C(c1ccncc1)N1CCN(C(=O)c2cccc3ccccc23)CC1`: the viability is 93.9% (inactive).
Regarding `COc1ccc(C)cc1NC(=O)c1ccoc1C`, the viability was 87.8% (inactive).
